# Rows were chosen to be rich in hits. Some 10% of all compounds tested hit in one or more screens of this group.
# Sfp inh: qHTS Assay for Inhibitors of Bacillus subtilis Sfp phosphopantetheinyl transferase (PPTase). Biochemical Sfp PPTase activity, qHTS. Potency, µM, for the others: largest response in the series, negative = inhibition, usual class: inhibitors. hit rate 3.5% among 310,000. AID 1490, 2009;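 further: the enzyme is Sfp with the accession as filed and its product quenches rhodamine fluorescence; potency means the concentration at half of the fitted maximal effect; 0% = enzyme reaction without inhibitor and -100% = no enzyme wells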
#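 Compounds were incubated with enzyme (final 15 nM) for 15 min at room temperature before substrate addition started the reaction. Fluorescence at 525 nm excitation, 598 nm emission was recorded immediately and after 30 minutes.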
# VDR inh: Inhibitors of the vitamin D receptor (VDR): qHTS | Potency, µM, without a hit: max response, negative = inhibition, most hits filed as inhibitors | hit rate 0.93% among 400,000 | VDR-SRC2-3 peptide fluorescence polarization, 2 h; further: potency means the concentration at half of the fitted maximal effect
#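 Measured by FP: displacement of SRC2-3 coactivator peptide from VDR by library compounds, following a two-hour ambient incubation.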
# PLK1 PBD block: qHTS for Inhibitors of PLK1-PDB (polo-like kinase 1 - polo-box domain): Primary Screen. Plk1 PBD binding of FITC phosphopeptide, fluorescence polarization. hit rate 2.8% among 360,000. Potency, µM, for the others: max response, negative = inhibition, most hits filed as inhibitors. Serine/threonine-protein kinase PLK1 (Homo sapiens), P53350. AID 720504, 2013; further: potency means the concentration at half of the fitted maximal effect; series mostly up to about 57 µM; nearly all actives have a fitted effect of over 65% in size
# Target sequence (P53350 whole entry, looked up, the tested form may be a part): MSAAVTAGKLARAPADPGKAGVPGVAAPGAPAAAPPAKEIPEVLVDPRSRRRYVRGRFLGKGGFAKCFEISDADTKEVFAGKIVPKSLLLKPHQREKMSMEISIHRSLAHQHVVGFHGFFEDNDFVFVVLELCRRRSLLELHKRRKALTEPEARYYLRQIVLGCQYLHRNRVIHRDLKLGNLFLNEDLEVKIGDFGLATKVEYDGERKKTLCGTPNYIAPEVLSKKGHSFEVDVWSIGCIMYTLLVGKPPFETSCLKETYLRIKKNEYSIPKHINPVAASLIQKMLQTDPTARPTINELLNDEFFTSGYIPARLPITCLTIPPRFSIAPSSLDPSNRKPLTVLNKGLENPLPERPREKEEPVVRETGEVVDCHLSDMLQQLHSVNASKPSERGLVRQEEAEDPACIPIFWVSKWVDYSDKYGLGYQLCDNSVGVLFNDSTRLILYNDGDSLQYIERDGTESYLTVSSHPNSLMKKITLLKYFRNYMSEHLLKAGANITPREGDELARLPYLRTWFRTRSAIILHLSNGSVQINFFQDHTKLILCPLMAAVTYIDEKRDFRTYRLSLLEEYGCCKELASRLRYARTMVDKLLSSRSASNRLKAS
# G9a inh: qHTS Assay for Inhibitors of Histone Lysine Methyltransferase G9a. G9a H3K9 monomethylation, AlphaScreen, 2 h. AID 504332, 2011. Potency, µM (titrated, usually from 102 µM), for the others: at the top dose activity, negative = inhibition, actives largely listed as inhibitors. Histone-lysine N-methyltransferase EHMT2 (Homo sapiens), Q96KQ7. hit rate 8.8% among 350,000; further: potency means the concentration at half of the fitted maximal effect; nearly all actives have a fitted effect of over 75% in size
#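 Chemiluminescent proximity detection of H3K9 monomethylation, read after 10 min bead incubation in the dark. Reaction: 20 nM G9a, 500 nM biotin-H3K9 peptide, 20 uM SAM cofactor, 2 h, room temperature, following 15 min enzyme-compound preincubation.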
# Mm-Cpn inhibitor: Inhibitors of TCP-1 ring complex (TRiC) of Methanococcus maripaludis (MmCpn): qHTS. Chaperonin Mm-Cpn (Methanococcus maripaludis). purified Mm-Cpn ATPase, ADP Transcreener TR-FRET. Potency, µM (series often up to 76.9 µM), for inactives: top-dose activity, negative = inhibition, most hits filed as inhibitors. hit rate 0.031% among 330,000; further: potency means the concentration at half of the fitted maximal effect; nearly all actives have a fitted effect of over 80% in size
#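 Purified archaeal chaperonin (25 nM final) was preincubated with compound for 10 min at 37°C, then ATP (10 uM final) was added for 30 min at 37°C in Tris pH 7.4/KCl/MgCl2/DTT buffer. ADP was quantified by HTRF Transcreener TR-FRET.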
# CCT chaperon mod: High-Throughput Screening for Modulators of Cytosolic Chaperonin Activity; activity change, % (no concentration beside the values), hits read low; hit rate 0.3% among 360,000; purified chaperonin ATPase assay, HTRF ADP detection, 30 min; AID 651819, 2012; in the data active means activity change below about -30%
#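 Nucleotide hydrolysis assay: TRiC at 20–40 nM final (set by batch activity) with 10 uM ATP, 30 min at 37 °C, in presence of 76 uM compound. Detection by competitive ADP HTRF, 30 min ambient.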
# * = called active by the depositor; ? = inconclusive; / = no result given; [ ] = remark or other dose. Unless noted, the call rests on the fitted dose curve; in most records, active means well fitted curve in the direction sought with a large enough effect; inconclusive means small, poorly fitted or top-dose-only effect, or another doubt; inactive means no such curve, though single readings can be large; an effect the other way counts as inactive or inconclusive. Unless noted, on the % scale 0 is the no-effect control and ±100 the full control effect.
SMILES,Sfp inh,VDR inh,PLK1 PBD block,G9a inh,Mm-Cpn inhibitor,CCT chaperon mod
O=C(c1ccco1)N1CCN(CCCCOc2cccc3ccccc23)CC1,?,-10%,4%,45µM*,1%,-2
CCNC(=O)CC1C(=O)N(c2ccc(F)cc2)C(=O)N1CCOC (stereo unspecified),/,-7%,/,13%[59 µM],/,/
COc1ccc(C(=O)/C=C(\C)Nc2ccc3c(c2)OCO3)cc1,-30%,4%,-10%,71µM*,-3%,-1
COc1ccc(-c2cc(-c3ccccc3)nc(SCC(=O)Nc3ccccc3C)c2C#N)cc1,/,?,/,13µM*,/,/
CCCC(C(=O)O)N1C(=O)/C(=C2\C(=O)N(C)c3ccccc32)SC1=S (stereo unspecified),-6%,-29%,?,20µM*,1%,0
Cc1cccc(NS(=O)(=O)c2ccc3[nH]c4c(c3c2)CCCCCC4)c1,/,6%,/,16µM*,/,/
O=C(Cn1ncc(Cl)c(Cl)c1=O)N1CCN(S(=O)(=O)c2ccc3ccccc3c2)CC1,13%,-9%,-13%,45µM*,?,1
N#CC1=C(N)NC(SCC(=O)Nc2ccc(Br)cc2)=C(C#N)C12CCCCC2,16%,-13%,-13%,71µM*,0%,1
C=CCN(C(=O)CCC(=O)O)C1CC(=O)N(c2ccc(OC)cc2)C1=O (stereo unspecified),0%,-6%,-3%,-2%[12.7 µM],0%,0
O=C(CSc1nnc(-c2cccnc2)s1)Nc1ccnc2ccccc12,4%,-21%,-4%,?,-6%,1
CCn1c(SCC(=O)c2cc(OC)ccc2OC)nnc1C1CC1,-17%,-20%,?,50µM*,3%,-2
COC(=O)c1ccc(NC(=O)C(=O)NCC(c2cccnc2)N2CCc3ccccc32)cc1 (stereo unspecified),/,4%,/,-8%[59 µM],/,/
CCN(CC)S(=O)(=O)c1ccc(C(=O)NCc2nnc(SCC(=O)OC)n2C)cc1,13%,-10%,-15%,5%,2%,-1
COc1ccc(C2CC(c3cccs3)=NN2C(=O)CSc2nc(=O)n3ccc(C)cc3n2)cc1 (stereo unspecified),/,-8%,0%,-42%,?,-46*
O=C(COc1ccc(Cl)cc1)NN=C1CCCCCCC1,4%,-16%,2%,59%,1%,0
CCN(CC)CCOC(=O)c1ccc(N/C=C(/C#N)c2nc(-c3ccc(OC)cc3)cs2)cc1,56µM*,26%,-8%,11µM*,-4%,-3
COc1ccccc1C(=O)Nc1nnc(SCc2cc(=O)n3ccc(C)cc3n2)s1,/,3%,/,0%[59 µM],/,/
O=C(O)CSc1cc(C(=O)c2cc(F)ccc2O)cn2c(=O)c3c(-c4ccccc4)csc3nc12,-20%,-14%,?,50µM*,0%,-2
CCOC(=O)/C(=N\Nc1ccccc1)P(=O)(c1ccccc1)c1ccccc1,20µM*,-15%,-5%,-51%,1%,-8
CC(=O)c1cccc(-n2c(CCC(=O)O)ccc2-c2cccs2)c1,8.9µM*,-23%,-26%,?,-3%,-2
CC1=CC(c2ccc(Cl)cc2)n2nc(NC(=O)c3ccccc3)nc2N1 (stereo unspecified),-8%,5%,-10%,14µM*,-6%,0
CCC(C)N(C(=O)COC(=O)CSc1ccc([N+](=O)[O-])cc1)C1CCS(=O)(=O)C1 (stereo unspecified),-11%,-3%,3%,40µM*,0%,-1
COc1ccc(OC)c(S(=O)(=O)N(C(C)=O)c2ccc3oc(=O)sc3c2)c1,45µM*,-15%,2%,35µM*,1%,-2
CN(C)c1ccc(C(=O)C=Cc2ccc([N+](=O)[O-])cc2)cc1,/,/,0%,/,/,0
Cc1oc(=O)c(NC(=O)c2cccc(Cl)c2)cc1C(=O)c1ccccc1,8.9µM*,40µM*,-16%,-18%[0.0925 µM],-2%,1
SMILES,Sfp inh,VDR inh,PLK1 PBD block,G9a inh,Mm-Cpn inhibitor,CCT chaperon mod
COCCNc1cc(-c2ccccc2C)ncn1,-20%,30%,/,2%[0.501 µM],/,/
COC(=O)c1ccc(NC(=O)CN(Cc2ccccc2)S(=O)(=O)c2ccc(Cl)cc2)cc1,/,-15%,/,-3%[59 µM],/,/
CS(=O)(=O)N1N=C(c2ccco2)CC1c1ccc(Br)cc1 (stereo unspecified),-9%,-6%,-9%,35µM*,1%,-2
CCCOc1ccc(C2CC(=O)Nc3c2c(=O)n(C)c(=O)n3C)cc1OC (stereo unspecified),/,-7%,/,7%[59 µM],/,/
CCOC(=O)C1CCN(Cc2cccc(OC)c2)CC1,-19%,-2%,-7%,10µM*,0%,-1
O=C(/C=C/c1ccco1)NC(=S)Nc1ccccc1,-16%,?,-26%,-1%[0.501 µM],-15%,-5
COc1cccc(N2CCN(C(=O)c3c(C)oc4ncnc(N5CCCCC5)c34)CC2)c1,/,24%,/,-19%[59 µM],/,/
O=C1c2ccccc2-n2c1nc1ccccc1c2=O,-12%,-11%,-3%,-9%,-4%,-3
CCOc1ccc(CCNC(=O)c2cc3c(-c4ccccc4F)nn(C)c3s2)cc1OCC,/,5%,/,-11%[59 µM],/,/
COc1cc([N+](=O)[O-])ccc1-c1ccc(/C=N\n2cnnc2)o1,-23%,-10%,-23%,/,-3%,1
Cc1cc(C)n(C(=O)CSc2nc3ccccc3o2)n1,2%,-4%,1%,79µM*,0%,-2
O=C(/C=C\C=C/c1ccc2c(c1)OCO2)N1CCCCC1,13%,0%,/,18%[21.5 µM],/,/
O=C(O)c1cccc(NS(=O)(=O)c2cccc3nsnc23)c1,8%,1%,2%,16%[59 µM],-1%,3
O=C(CSc1nc2c(sc3ccccc32)c(=O)n1CCCC(=O)NC1CCCC1)Nc1ccc(F)cc1,/,-5%,/,5%[59 µM],/,/
CC(C(=O)Nc1ccc2c(c1)OCO2)N1CCN(C)CC1 (stereo unspecified),?,-14%,-9%,14µM*,-1%,-1
COc1ccc(CC2SC(N)=NC2=O)cc1 (stereo unspecified),17%,4%,-4%,9%[0.501 µM],-2%,3
CC(NC(=O)CCn1c(=S)[nH]c2ccsc2c1=O)c1ccccc1 (stereo unspecified),11%,-3%,-11%,28µM*,2%,1
Cc1ccc(C2C(C(=O)c3sc(C)nc3C)=C(O)C(=O)N2CCN(C)C)o1 (stereo unspecified),?,7%,-8%,45µM*,1%,-5
COC(=O)c1[nH]c2cccc(OC)c2c1NC(=O)CCN1CCSCC1,28%,4%,-2%,5%,-6%,0

# Compound activity: PubChem, National Center for Advancing Translational Sciences (NCATS)
